From PubChem BioAssay AID1259421 (Broad Institute, 2018) come the findings set out here.

Structures are written as SMILES. Where “and” joins values, the source holds several entries; their conditions need not be identical. Identical values can stand only once. The whole screen tested about 6,400 compounds, of which about 610 (9.5%) were called active. No stated cut-off is given here; in the data, active means activity change below about -70%; inconclusive means no clear call, values can overlap the other calls; inactive means above that. The full list was thinned out, with actives kept by preference.

The test is described as follows: Toxoplasma gondii ME49Luc growth in HeLa cells, luciferase, no IFN-y, primary screen (AID 1259421). To be noted: T. gondii ME49Luc in HeLa, 72 h, active compounds read low, concentration not given here.
Consider `C=C[C@@H](C1=CC(=O)C(OC)=C(OC)C1=O)c1ccccc1`, for which the activity change, negative = inhibition is -1.89% (inactive).

For `CCOc1ccc(Nc2nc(-c3c(C)nc4ccccn34)cs2)cc1`, the activity change, negative = inhibition was -74% (active).

Consider `O=C(O)[C@H](O)[C@H](O)[C@@H](O)[C@H](O)[C@H](O)CO`, for which the activity change, negative = inhibition was 15.3% (inactive) and -2.15% (inactive).

As for `NC(=O)N1C(=O)C(C(=O)c2cccs2)c2cc(Cl)ccc21` (stereo not drawn), the activity change, negative = inhibition is 8.36% (inactive) and 15.7% (inactive).

For the compound `O=C(CCCCCCC(=O)Nc1ccccc1)NO`, the activity change, negative = inhibition was -84% (active) and -91.4% (active) and -89.3% (active).

With `CC(C)[C@H](C(=O)Nc1ccc(C(=O)NO)cc1)c1ccccc1`, the activity change, negative = inhibition was -78.5% (active).

On to `Nc1[nH]nc2nc3ccccc3nc12`, for which the activity change, negative = inhibition was 19.2% (inactive).

Take `O=C(O)c1ccc2c3c1cccc3c(=O)n1c3ccccc3nc21`: the activity change, negative = inhibition is 9.96% (inactive).

Consider `COc1ccc(C(=O)CCC(=O)O)c2ccccc12`, for which the activity change, negative = inhibition was 2.31% (inactive).

On to `Cc1cccc(-c2[nH]ncc2-c2ccc3ncccc3n2)n1`, for which the activity change, negative = inhibition is -16% (inactive).

As to `COc1ccc(/C=C/c2cc(O)cc(O[C@@H]3O[C@H](CO)[C@@H](O)[C@H](O)[C@H]3O)c2)cc1`, the activity change, negative = inhibition was 12.1% (inactive).

Consider `O=c1[nH]c2cc(Cl)c(Cl)c([N+](=O)[O-])c2[nH]c1=O`, for which the activity change, negative = inhibition was 7.55% (inactive).

Take `CC(=O)O[C@H]1C[C@@H](OC(C)=O)C(C)(C)C2C[C@@H](O)[C@]3(C)C(CC[C@@]4(C)[C@H](c5ccoc5)OC(=O)[C@H]5O[C@]543)[C@]21C` (stereo partly drawn): the activity change, negative = inhibition is 5.63% (inactive).

For the compound `C=C1/C(=C\C=C2/CCC[C@]3(C)[C@@H]([C@H](C)CCCC(C)(C)O)CC[C@@H]23)C[C@@H](O)C[C@@H]1O`, the activity change, negative = inhibition is -69.8% (inactive) and 11.1% (inactive).

As to `Clc1ccc(CCCOCCCN2CCCCC2)cc1`, the activity change, negative = inhibition is 2.37% (inactive).

As to `C=C1CC2C3C=C(C)C4=CC(=O)CC[C@]4(C)C3CC[C@]2(C)[C@@]1(OC(C)=O)C(C)=O` (stereo partly drawn), the activity change, negative = inhibition is 10.5% (inactive) and -22.4% (inactive).

On to `O=C(O)c1cc(=O)c2ccccc2o1`, for which the activity change, negative = inhibition is 5.57% (inactive) and 14.8% (inactive).

`CCCCC[C@H](O)/C=C/[C@@H]1[C@H]2C/C(=C/CCCC(=O)O)O[C@H]2C[C@H]1O`: the activity change, negative = inhibition is 13.9% (inactive).
